Laboratory results taken from ChEMBL document CHEMBL3988442, “University of Dundee, Small-Polar-MMV Screening Library” (2021).
Hit rate of the full screen: of about 53,000 compounds, about 900 (1.7%) showed an effect of 50% or more. For the sample, strong results were picked, then their nearest neighbours and some compounds at random.

tested on: Mycobacterium tuberculosis; assay: Cornell - Phenotypic assay to identify agents that inhibit growth of Mycobacterium tuberculosis; assay type: functional; design: scale not given: direction of the effect not stated beside the values; conditions: 10 mM as filed; unlikely as a test dose

Structure (SMILES) | Percent Effect [%]
CC(C)N1CCC(CNCc2c[nH]nc2C(C)(C)C)C1 (configuration not stated) | 7.799
Fc1ccccc1CN1CCC[C@@H](Cn2nnc(-c3cccs3)n2)C1 | 75.98
Cc1nc(CN2CCc3nc(NC(C)C)nc(C)c3C2)cs1 | 38.07
CC(C)N1CCCC1c1cc(CCO)[nH]n1 (configuration not stated) | 11.54
CCN(C)S(=O)(=O)N(CC)Cc1ccc2c(c1)OCO2 | 26.78
O=C(CNc1ccccc1Cl)Nc1cc(-n2cnnn2)ccc1F | 22.69
COc1ccc(-c2cc(C(=O)NCCC(C)C)n(C)n2)cc1 | 20.81
CC(C)c1nnc(CN(C)Cc2ccccc2-c2ccccc2)o1 | 60.67
Cc1cc(C(=O)N(CC(F)(F)F)C2CCOCC2)c(C)o1 | 51.1
O=C(CSCCN1CCOCC1)N1CCCCCC1 | -6.957
COC(=O)[C@H](C)NC(=O)c1cc(-c2cccc(Cl)c2)no1 | 105.7
Cc1nc(C)n(CC2CCCN(Cc3cccnc3)C2)n1 (configuration not stated) | 6.124
COc1cccc(CNCc2ccc(F)c(Cl)c2)c1O | 2.035
CNc1ncc(C(=O)N2CCOC(C(=O)N3CCCCCC3)C2)cn1 (configuration not stated) | -4.246
CC1CCC(NS(=O)(=O)CC(=O)Nc2ccc(N3CCCC3)cn2)CC1 (configuration not stated) | -5.738
CC(C)c1noc(CN(Cc2ccc(F)cc2)C2CC2)n1 | -14.54
Cc1cc(C)n(CCNc2ncnc3c2NC(=O)CN3)n1 | 18.99
CCC(C)N(Cc1cnc(OC)nc1)Cc1ccsc1 (configuration not stated) | -2.85
O=C(N[C@H]1CN(c2nc(CO)cs2)C[C@@H]1C1CC1)C1CCCCC1 | 56.52
CCc1cnc(N2C[C@H]3C[C@H](C(=O)N4CCOCC4)[C@@H](C2)O3)nc1.O=C(O)C(F)(F)F | 10.32
COCC(=O)Nc1nccn1Cc1ccc(Br)cc1 | 26.85
CCn1cncc1CNc1ccc(-c2nc(CC(C)C)no2)cn1 | 11.21
COCCC(=O)N(CCC#N)c1ccc2c(c1)OCCO2 | 0.8387
Fc1cnc(N2CCC3(CC2)CC(OCc2cccnc2)CO3)nc1.O=C(O)C(F)(F)F.O=C(O)C(F)(F)F (configuration not stated) | 8.704
COc1ccc(Br)c(NC(=O)NCc2ncnn2C)c1 | -5.732
CCOC(=O)C1CCN(C(=O)c2cc(F)ccc2-n2cnnn2)CC1 | -0.0971

Structure (SMILES) | Percent Effect [%]
CCOC(=O)Cn1nnnc1-c1ccccc1 | 99.52
CC(=O)NCc1ccc(-c2ccccc2C(=O)O)cn1 | 56.71
CCNC(=O)[C@H]1CN(Cc2ccccc2)C[C@@H]1C(=O)c1ccccc1 | 41.32
CCc1ccccc1NC(=O)NCc1nnc(SC)n1C | -6.778
CC(C)C(=O)Nc1cccc(OCC(=O)NCc2ccccc2F)c1 | 6.908
CCN(Cc1ccc2c(c1)OCCO2)S(=O)(=O)N(C)C(C)C | 54.92
Cn1nc2c(c1NC(=O)c1cccs1)CCC2 | 1.253
Cc1nc2c(NC(CC(C)(C)C)c3cccnc3)ncnc2o1 (configuration not stated) | -7.649
COc1cc(Oc2ccc(C#N)cn2)ccc1CN1CCCC1 | 27.7
CCN1CC(CN(C)c2cc(C)nc(N)n2)Oc2ccccc21 (configuration not stated) | 100.1
COc1cccc(CN2CC[C@H](NC(C)=O)[C@@H](O)CC2)c1F | -15.13
Cc1cc2c(=O)n3c(nc2s1)CCN(C(=O)c1sc(C)nc1C)CC3 | 10.24
CCNC(=O)[C@@H]1C[C@H](NC(=O)Cn2ccnc2)CN1Cc1ccsc1 | 104.2
O=C(CNc1ccc(OC2CCOC2)cc1)NCc1ccc(F)cc1 (configuration not stated) | 70.37
Cc1csc(CNC(=O)NCC(O)c2ccccc2)n1 (configuration not stated) | -28.19
CC(C)c1nnc2sc(CC3CN(Cc4ccccc4)CCO3)nn12 (configuration not stated) | -19.21
COc1ccc(C)cc1NC(=O)c1coc(C)n1 | 8.355
O=C(O)c1ccc(S(=O)(=O)Nc2cnn(CC(F)(F)F)c2)cc1 | 41.5
COc1cccc2cc(CNCc3ccnc(N4CCCCC4)c3)oc12 | 60.34
Cc1cc(C)c2[nH]c(=O)c(CN3CCCC(O)(CO)C3)cc2c1 (configuration not stated) | 23.96
COc1cccc(-c2noc3c2CN(c2ncnc4c2CCC4)CC3)c1 | 35.28
Cc1cn2c(n1)CCC(NC(=O)CNS(C)(=O)=O)C2 (configuration not stated) | -12.28
N[C@@H]1CCC[C@@H](Oc2ccc(F)cc2Oc2ccccc2)[C@@H]1O | -14.7
CC(C)NC(=O)Nc1ccc2c(c1)ncn2CC(=O)NCCN(C)C | -20.24
COC(=O)COn1c(OC)nc2ccccc2c1=O | 32.68
CSCc1ccc(N2CCN(c3ccc(Cl)cn3)CC2)nc1 | -11.59

Structure (SMILES) | Percent Effect [%]
Cc1noc(C)c1CC(=O)N[C@@H]1CC[C@@H](Oc2ccccc2)[C@@H]1O | 21.6
Cn1ccnc1CN1CCC2(CCC(=O)N2CCN2CCCC2)CC1.O=C(O)C(F)(F)F.O=C(O)C(F)(F)F | 19.98
O=C1CC(c2ccsc2)c2sc(C(=O)O)c(-c3ccccc3)c2N1 (configuration not stated) | -23.75
Cn1c(CN2CCN(CC3CCCO3)CC2)nc2ccccc21 (configuration not stated) | 22.41
Cc1nn(C)c(Cl)c1C1CCCN1Cc1noc(C2CC2)n1 (configuration not stated) | -6.241
COc1cc2nc(NCc3ccc(C)nc3)nc(N)c2cc1OC | 50.73
COC(=O)C(NC(=O)Nc1ccc(C(C)=O)cc1)C(C)C (configuration not stated) | 6.824
COc1ccc(Cl)cc1S(=O)(=O)N(C)CC(=O)Nc1ccccc1 | 28.1
Cc1ccc(CN2CCC3(C2)C(=O)N(CC(N)=O)c2ccccc23)s1 (configuration not stated) | 3.211
Cc1cc(C2CCCN(C(=O)c3cccnc3)C2)ccn1 (configuration not stated) | -13.34
O=S(=O)(Nc1ccc(N2CCOCC2)cn1)c1cccc(F)c1 | 37.01
COCc1cc(N2CCc3onc(-c4cccc(OC)c4)c3C2)ncn1 | 25.42
Cc1nnc(NC(=O)c2cc(S(=O)(=O)N3CCSCC3)c[nH]2)s1 | -1.205
O=C(Cc1ccn[nH]1)Nc1cncc(Br)c1O | 104.6
COc1cc(F)c(S(=O)(=O)Nc2cnc(O)cc2C)cc1OC | 3.766
Cc1ccc(N2CCN(c3ccccc3C)CC2C)nn1 (configuration not stated) | 29.54
Cc1nn(C)c(C)c1CC(=O)N1CCCC(CNS(C)(=O)=O)C1 (configuration not stated) | -13.44
O=C(Nc1ccccc1)[C@H]1C[C@@H]2CN(Cc3cccnc3)C[C@H]1O2 | 15.91
CN1CCOC(CNC(=O)C2(c3cccc(C(F)(F)F)c3)CCCC2)C1 (configuration not stated) | 17.35
Cc1cc2n(n1)CC(CNC1CCN(Cc3ccccc3C)CC1)CN2 (configuration not stated) | 1.638
CC(C)c1nccn1-c1nccnc1C1CCCN1Cc1cccnc1 (configuration not stated) | -9.727
Cc1ccc(-c2cc(CN3CCCC(Cn4cncn4)C3)on2)cc1 (configuration not stated) | 8.833
c1ccn(Cc2nnc3n2CCCN(c2cnccn2)C3)c1 | -17.01
COc1ccc(-c2nc(CN3CC(n4cc(C)cn4)C3)no2)cc1 | 55
COC(=O)COn1c(SC(C)C)nc2ccccc2c1=O | 75.74
CC(=O)Nc1cccc2c1ccn2CC(=O)Nc1n[nH]c(CC(C)C)n1 | -27.06

Structure (SMILES) | Percent Effect [%]
COc1ccccc1NC(=O)c1cnc(C2CCN(C(C)=O)C2)nc1C (configuration not stated) | 26.28
Cc1nc(N[C@H]2COC[C@@H]2N2CCCC2)c2cnn(C)c2n1 | 2.791
Cc1ccc2nnc(C(=O)NCC3CCCC3)nc2c1 | 99.7
CN(CCc1nccs1)C(=O)CC1(O)CCCCC1 | 19.59
Cc1cc(CNc2cc(Cl)ccc2OCCS(C)(=O)=O)no1 | -0.6634
COc1cccc(CNCC2CN(C)CCO2)c1 (configuration not stated) | 10.27
CCn1cc(CNC(=O)C(C)C)cn1 | 7.058
CC(=O)N1CCOC(Cc2cccc(C(F)(F)F)c2)C1 (configuration not stated) | 25.26
CN(CC1COc2ccccc2O1)C(=O)C1=NN(C)C(=O)CC1 (configuration not stated) | 21.15
Cc1nn2c(N3CCC(C(N)=O)CC3)cc(-c3ccccc3)nc2c1C | 21.25
Cc1ccc(CN2CCCC2(C(N)=O)c2cnccn2)c(C)c1 (configuration not stated) | -1.756
Cc1cccc(CN2C[C@@H]3CN(C(=O)NC(C)C)C[C@@H]3C2=O)n1.O=C(O)C(F)(F)F | 25.36
Cl.O=C(NCCn1nc(C2CCNC2)c2cccnc21)C1CC1 (configuration not stated) | -8.257
Cc1nc(C)c(C(=O)N2CCc3nnc(C4CCCCN4C)n3CC2)o1 (configuration not stated) | 19.3
CCc1ccccc1NCc1nc2[nH]c(C)c(C)c(=O)n2n1 | -10.14
COc1cccc(/C=C/CCN2CCCN(C(C)=O)CC2)c1 | 68.14
COc1ccc(Cl)cc1CCNC(=O)NCc1ccncc1 | 59.54
O=C(NCC(O)c1ccccc1)Nc1cccs1 (configuration not stated) | 59.31
CN1CCCC1c1cncc(C(=O)NCCN2CCCCC2)n1 (configuration not stated) | 5.104
Cn1ncc2c(NCCOCc3ccccc3)nc(C3CCCC3)nc21 | 58.05
Cc1cccc(OCC(O)CNCc2c(C)nn(C)c2N(C)C)c1 (configuration not stated) | 33.74
CC(C)c1nc(N2CCC(N3CCCC(O)C3)CC2)c2cnn(C)c2n1 (configuration not stated) | 28.63
CCOc1c(Br)cc(C2C3=C(COC3=O)Nc3[nH]nc(C)c32)cc1OC (configuration not stated) | 33.99
CCc1cc(C(C)Nc2nc(-c3cccnc3)nc3c2CNC3)on1 (configuration not stated) | 9.073
